Among the data in PubChem BioAssay AID652054 (National Center for Advancing Translational Sciences (NCATS), 2013) are max response, negative = inhibition values, retold here.

About 9,100 (2.5%) of roughly 360,000 compounds were called active. Roughly 4% stayed inconclusive and do not appear here. For the sample, actives were picked, then their nearest neighbours and some compounds at random. A number with no mark means an inactive call. No stated cut-off is given here; in the data, active means max response below about -50%; inconclusive means no clear call, values can overlap the other calls; inactive means above that.
On the % scale 0 is the no-effect control and ±100 the full control effect.

In the assay the target is D(3) dopamine receptor (Homo sapiens) (UniProt P35462). In words: qHTS of D3 Dopamine Receptor Antagonist: qHTS. The note with it: D3R cells, DiscoveRx beta-arrestin luminescence, antagonist mode; stronger effect = lower value. The method, boiled down: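 Cells expressing the human receptor were seeded at 1500 cells/well, incubated overnight at 37 degrees C in 5% CO2, then exposed to library compounds with dopamine controls for 90 minutes at 37 degrees C before luminescent detection.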
Sequence of D(3) dopamine receptor (Homo sapiens) (P35462 whole entry, looked up): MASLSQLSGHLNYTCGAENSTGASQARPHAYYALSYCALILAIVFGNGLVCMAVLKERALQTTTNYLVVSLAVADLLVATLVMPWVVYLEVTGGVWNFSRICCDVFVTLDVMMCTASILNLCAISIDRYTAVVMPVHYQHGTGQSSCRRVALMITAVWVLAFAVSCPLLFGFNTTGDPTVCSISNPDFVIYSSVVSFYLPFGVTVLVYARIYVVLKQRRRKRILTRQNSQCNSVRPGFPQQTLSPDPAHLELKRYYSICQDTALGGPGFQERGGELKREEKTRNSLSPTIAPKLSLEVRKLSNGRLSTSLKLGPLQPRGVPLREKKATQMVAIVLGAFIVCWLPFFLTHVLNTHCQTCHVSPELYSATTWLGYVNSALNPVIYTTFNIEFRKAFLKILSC
Background: qHTS replaces the single test concentration by a dilution series.
In the case of `COc1ccc(C(C)(C)C)cc1NC(=O)CCN1C(=O)C2CCCCC2C1=O` (configuration not stated), the max response, negative = inhibition is 4.26%. With `COC(=O)Cn1c2ccc(C)cc2c2nc(C)sc21`, the max response, negative = inhibition is -14.2%. With `O=C(Nc1ccccc1)N1CCN(Cc2ccccc2)CC1` the figure was -70.6% (active); with `COc1cccc(-c2cnc3c(NC(C)=O)cc(-c4cc(F)ccc4OC)cn23)c1`, -14.2%; with `CCCCCCN1CCN(C2CN(Cc3cn(Cc4ccc(F)cc4)nn3)S(=O)(=O)C2)CC1` (configuration not stated), 3.43%.

In the case of `O=C(COc1cc2oc(=O)c3c(c2cc1Cl)CCC3)NCCCN1CCOCC1`, the max response, negative = inhibition is -19%. As for `CN(Cc1ccccc1)C(=O)CCC1CCN(C(=O)c2ccco2)CC1`, the max response, negative = inhibition was 13.8%. As for `Cc1[nH]c2ccc(C(=O)N3CCN(C)CC3)cc2c1C`, the max response, negative = inhibition is -72.7% (active). `Clc1cccc(Cc2c(-c3cccc(Cl)c3)nc3ccc(Cl)cn23)c1`: the max response, negative = inhibition is 33.1%.

For `COc1ccc(-c2ccc3[nH]c4c(c3c2)CCN2C[C@H]3[C@H](C)ON(C)[C@H]3C[C@@H]42)cc1`, the max response, negative = inhibition was -2.08%.

As to `CC(C)OCC(O)CN1CCN(C(c2ccccc2)c2ccccc2)CC1` (configuration not stated), the max response, negative = inhibition is -50.4% (active). With `O=C1[C@H]2[C@@H](c3ccc(C(F)(F)F)cc3)N[C@]3(CCCN(Cc4ccc(Br)cc4)C3=O)[C@H]2C(=O)N1Cc1ccccc1` the figure was 29.8%; with `CN1CCN(S(=O)(=O)c2ccc(N3CCN(c4ccccc4O)CC3)c([N+](=O)[O-])c2)CC1`, -19.5%. Regarding `CC(NS(=O)(=O)c1ccc(Cl)cc1)C(=O)Nc1ccc2c(c1)OCCO2` (configuration not stated), the max response, negative = inhibition is -3.02%.

Regarding `COc1ncnc2c1ncn2CCCNCCN1CCOCC1`, the max response, negative = inhibition is 20.7%. With `CN(C)CCNc1ccc(-c2n[nH]c(=O)c3ccccc23)cc1[N+](=O)[O-]` the figure was -21.7%; with `O=c1c2c3c(sc2n(CCN2CCCC2)c(=O)n1Cc1ccccc1)CCCCC3`, -21.9%. In the case of `CCOc1ccc(C2/C(=C(/O)c3ccc4c(c3)CC(C)O4)C(=O)C(=O)N2CCCn2ccnc2)cc1` (configuration not stated), the max response, negative = inhibition was -12.2%. With `Cc1ccc2c(c1)C1CN(C)CCC1N2C(=O)c1ccccc1NS(=O)(=O)c1ccc(F)cc1C` (configuration not stated) the figure was -23.3%; with `COc1ccc(CS(=O)/C(Cl)=C(/Cl)C(=O)Nc2ccc(OC)nc2)cc1` (configuration not stated), -91.9% (active). Consider `Cc1ccc(S(=O)(=O)N2CC[C@H]3[C@@H](C2)C(=O)C[C@@H](c2ccccc2)N3S(=O)(=O)c2ccc(C)cc2)cc1`, for which the max response, negative = inhibition was -19.4%. With `CC(O)C(NS(=O)(=O)c1ccc(Cl)cc1)C(=O)OCc1cc([N+](=O)[O-])cc2c1OCOC2` (configuration not stated) the figure was -82.9% (active); with `Cc1ccc(NC(=O)c2ccc(CSc3ncnc4nc[nH]c34)cc2)c(C)c1`, -9.41%. With `CCn1c(O)c(N=NC2=NC(=O)CS2)c2cc(C)ccc21` the figure was -90.2% (active); with `COc1ccc([C@H]2N[C@]3(CCCN(Cc4ccco4)C3=O)[C@H]3C(=O)N(C)C(=O)[C@@H]23)cc1`, -22%; with `COc1ccc(NC(=O)C2Cc3c(-c4ccc(Cl)cc4)ccnc3O2)cc1` (configuration not stated), 28.4%. With `CCc1nc2ccc(C(=O)N3CCC(O)(Cc4ccccc4)CC3)cn2c1N(C)C(=O)Cc1ccccc1` the figure was -22.4%; with `CC1(C(=O)NCc2ccccc2)CSCC(=O)N1CCCN1CCOCC1` (configuration not stated), 2.3%.

In the case of `COc1ccc(NCCc2ccccn2)cc1`, the max response, negative = inhibition was 1.2%. With `O=C(c1ccco1)N1CCN(Cc2cccc(C(F)(F)F)c2)CC1` the figure was 19.4%; with `CCN1C(=S)N[C@@H](CCc2ccccc2)[C@H](C(=O)OC)[C@H]1C`, -63% (active). With `C[C@H](NC(=O)[C@@H]1CCCN1C(=O)[C@@H]1CCCN1C(=O)c1ccccc1)c1ccccc1`, the max response, negative = inhibition is -14.2%.

On to `CCOC(=O)C(C(=O)c1ccccc1)C(c1ccccc1)c1nccc2ccccc12` (configuration not stated), for which the max response, negative = inhibition was -11.4%.

`O=C(/C=C/c1ccc(Cl)c([N+](=O)[O-])c1)c1ccc(O)cc1`: the max response, negative = inhibition was -79.6% (active). `CC1(C(=O)NS(=O)(=O)c2cccc(F)c2)CCN1C(=O)c1cccc2ccccc12` (configuration not stated): the max response, negative = inhibition was -11.4%. As for `COCC1CCN(C(=O)C2CCC(=O)N(Cc3cccc(C(F)(F)F)c3)C2)CC1` (configuration not stated), the max response, negative = inhibition was -5.12%. Take `COCCCNc1nc2ccccc2nc1NS(=O)(=O)c1ccc(F)cc1`: the max response, negative = inhibition was 0.291%. With `Cc1ccccc1Cn1c(C)c(C(=O)NCc2cccc(C(F)(F)F)c2)sc1=O` the figure was -29.9%; with `CC1(C(=O)NS(=O)(=O)c2ccccc2)CCN1C(=O)C/C=C/c1ccccc1` (configuration not stated), -9.32%. `CC(=O)Nc1cncc(-c2ccccc2CO)n1`: the max response, negative = inhibition was 10.6%.

On to `CC1CC(C)CN(C/C=C/c2ccccc2[N+](=O)[O-])C1` (configuration not stated), for which the max response, negative = inhibition was -73.4% (active). Turning to `COc1cc(/C=N/n2c(C)n[nH]c2=S)ccc1OCc1ccccc1`, the max response, negative = inhibition was 4.09%. As for `Cc1ccc(N(C(=O)Cc2cccs2)C2C=CS(=O)(=O)C2)cc1Cl` (configuration not stated), the max response, negative = inhibition was 9.44%.

With `O=C(C(=O)N1CCN(c2ccccc2)CC1)c1ccc2c(c1)OCO2`, the max response, negative = inhibition is -3.44%. With `OC[C@H]1O[C@@H](c2nc(-c3nc(-c4ccc(F)cc4)no3)cs2)[C@H](O)[C@@H](O)[C@H]1O` the figure was 0%; with `CN1C(=O)/C(=N/OC(=O)c2ccccc2Br)c2ccccc21`, 0.409%.

Take `Nc1ccccc1-c1nc2ccncc2[nH]1`: the max response, negative = inhibition is -1.55%. Take `CCN(CC)CCCSc1nc2ccccc2s1`: the max response, negative = inhibition is -73.9% (active).

`O=C(NCc1ccccc1)C1c2ccccc2OCC(=O)N1C1CC1` (configuration not stated): the max response, negative = inhibition is 3.07%. `C[C@@H]1CN([C@H](C)CO)C(=O)CCCn2nncc2CO[C@@H]1CN(C)C(=O)OCc1ccccc1`: the max response, negative = inhibition is -23.6%. For the compound `COc1cc(C(=O)NC2CCN(Cc3ccccc3)CC2)cc(Cl)c1OC(C)C`, the max response, negative = inhibition is -71.6% (active). With `COC(=O)C1=CN(c2c(C)cc(C)cc2C)C(N)=C(C#N)C1c1cccc(F)c1` (configuration not stated) the figure was 2.73%; with `Cc1ccc(CN(C)C[C@@H]2OCc3cnnn3CCCC(=O)N([C@@H](C)CO)C[C@H]2C)cc1`, -25.2%; with `CC(C)NC(=O)C1(C)CCCCCN1C(=O)c1ccc(-c2ccccc2)cc1` (configuration not stated), 15.2%. For the compound `CCCNC(=O)c1cc(C2CCCCN2S(=O)(=O)c2cn(C)cn2)on1` (configuration not stated), the max response, negative = inhibition was 0.438%. With `NC(=O)CSc1nnc(NC(=O)c2ccc(Br)o2)s1` the figure was 4.15%; with `COCCNc1ncnc2c1ncn2[C@H]1CN(Cc2ccc(OC)cc2)C[C@@H](CO)O1`, 6.87%.

Take `C[C@@H]1CN([C@@H](C)CO)C(=O)CCCn2nncc2CO[C@H]1CN(C)C(=O)Nc1ccc(C(F)(F)F)cc1`: the max response, negative = inhibition was -16.1%. Take `CCOC(=O)C1CCN(C(c2cc3cc(C)cc(C)c3[nH]c2=O)c2nnnn2C2CCCCC2)CC1` (configuration not stated): the max response, negative = inhibition was 18.8%. Take `Cc1ccc(OCCCCN2CCCCC2)c(Br)c1`: the max response, negative = inhibition was -102% (active).

In the case of `CN[C@H]1C[C@H]2c3cc(Oc4ccccc4C)ccc3CCN2C(=O)[C@H]1[C@H](C)O`, the max response, negative = inhibition was 23.3%.

Turning to `c1ccc2c(c1)CSc1sccc1C2=C1CCNCC1`, the max response, negative = inhibition is -65.7% (active).

With `COc1cccc(-c2nc(CS(=O)(=O)CC(=O)NCCc3ccc(OC)c(OC)c3)c(C)o2)c1`, the max response, negative = inhibition was 1.08%. On to `Cc1cc(NC(=O)c2cc3ccccc3o2)no1`, for which the max response, negative = inhibition is 3.37%. For `Cc1ccccc1S(=O)(=O)NC(=O)C1(C)CCN1C(=O)Cc1ccc(Cl)cc1Cl` (configuration not stated), the max response, negative = inhibition is -7.52%. With `COc1cccc(-c2cnc(C(O)c3ccccc3OC)[nH]2)c1` (configuration not stated) the figure was 0%; with `Cc1ccc(S(=O)(=O)N2CCN(S(=O)(=O)N3CCOCC3)CC2)cc1`, -75.3% (active). Consider `COc1ccccc1CN1CCN(Cc2cc(OC)c(OC)cc2OC)CC1`, for which the max response, negative = inhibition was -21.9%. On to `Cc1sc2nc(-c3ccccc3F)oc(=O)c2c1C`, for which the max response, negative = inhibition was 0%. Consider `CC1(C(=O)NCc2ccco2)Cc2c(-c3ccc4c(c3)OCO4)ccnc2O1` (configuration not stated), for which the max response, negative = inhibition is 5.33%. For `CC(C)CN1CCC1(C)C(=O)Nc1ccc(OC(F)F)cc1` (configuration not stated), the max response, negative = inhibition is 12.7%. `CCc1oc(-c2ccc(OC)cc2)c(C(=O)OCCCCCO)c1C(C)OCCO` (configuration not stated): the max response, negative = inhibition is 14.5%. Turning to `C=CCN(CC=C)CCOc1ccccc1[N+](=O)[O-]`, the max response, negative = inhibition was -52.4% (active). With `O=C(NCCNc1ccc([N+](=O)[O-])cc1Cl)c1ccccc1F` the figure was -0.899%. As to `Cc1ccc(NC(=O)COC(=O)CN2CCSC2=O)cc1F`, the max response, negative = inhibition was 37.5%.

On to `Cc1nc(Nc2ccc3c(c2)OCCO3)c2nnn(Cc3ccccc3Cl)c2n1`, for which the max response, negative = inhibition is -26.4%. On to `CCN(CC)c1ncnc2c1ncn2[C@H]1CN(Cc2cccs2)C[C@@H](CO)O1`, for which the max response, negative = inhibition was -18.3%. Take `CC1(C(=O)NS(=O)(=O)c2ccc3ccccc3c2)CCN1C(=O)C1(c2ccc(Cl)cc2)CCC1` (configuration not stated): the max response, negative = inhibition is -21.3%.

As for `O=C(CSc1nnc(-c2cccnc2)n1Cc1ccco1)c1ccc(Cl)c(Cl)c1`, the max response, negative = inhibition was 25.5%. Turning to `CCCCCCNS(=O)(=O)c1ccccc1Br`, the max response, negative = inhibition was 0%. On to `Cc1cccn2c(=O)c3cc(C(=O)NC4CCCCC4)sc3nc12`, for which the max response, negative = inhibition was -12.3%. Take `CCOc1ccc(CCN2C(=O)C(=O)N([C@@H](Cc3ccc(O)cc3)CN3CCC[C@H]3CN3C(=O)C(=O)NC[C@@H]3CC(C)C)C[C@@H]2Cc2ccccc2)cc1`: the max response, negative = inhibition was -23.4%. With `CC(C)C[C@@H]1COc2cc(N3CCC[C@@H]3CO)ccc2S(=O)(=O)N1`, the max response, negative = inhibition is 18.9%.

For the compound `Cc1cc2nc(-c3ccc(Cl)cc3)c(Cc3cccc(F)c3)n2c(C)c1Br`, the max response, negative = inhibition was 0%. As to `O=C1C=C(c2ccc(Cl)cc2)C(=O)N1Nc1ccccc1`, the max response, negative = inhibition is -22.9%.

For the compound `Cc1ccccc1C(OCC(O)CN1CCCCC1CCO)c1ccccc1` (configuration not stated), the max response, negative = inhibition is -53.3% (active).

`Cc1ccc(-c2ccc(/C=C(\C#N)C(N)=S)o2)c([N+](=O)[O-])c1`: the max response, negative = inhibition was -5.05%. In the case of `CC1CN(C(=O)CCC(=O)NC2CCN(Cc3ccccc3)CC2)c2ccccc2O1` (configuration not stated), the max response, negative = inhibition was -13.6%. On to `O=C(CN1CCCCCC1)Nc1ccc(Br)cc1Br`, for which the max response, negative = inhibition is -12.8%. Regarding `COc1ccc(NC(=O)C(c2ccncc2)n2c(=O)c(-c3cc4ccccc4[nH]3)nc3ccccc32)cc1` (configuration not stated), the max response, negative = inhibition is 12.2%. Take `Cc1nccn1-c1ccc(NC(=O)[C@H]2O[C@@H](n3ccc(=O)[nH]c3=O)[C@H](O)[C@@H]2O)cc1`: the max response, negative = inhibition was 23.4%.

As to `S=c1c2[nH]cnc2ncn1CCSc1ncnc2nc[nH]c12`, the max response, negative = inhibition is -78.7% (active).
